In PubChem BioAssay AID720597 (Broad Institute, 2013):
Measured potencies and affinities stand elsewhere. Activity calls are given as the source filed them.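 Rule for the calls: active = fitted half-maximal dose no more than twice the top valid tested dose, for compounds that lower signal; inconclusive = fit invalid, or curve flat with activity between -70 and -30; inactive = potency past limit, curve flat within ±30, or signal increasing.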

Biological target: NAD-dependent protein deacylase sirtuin-5, mitochondrial (Homo sapiens) (UniProt Q9NXA8)
Sequence (Q9NXA8 whole entry, looked up): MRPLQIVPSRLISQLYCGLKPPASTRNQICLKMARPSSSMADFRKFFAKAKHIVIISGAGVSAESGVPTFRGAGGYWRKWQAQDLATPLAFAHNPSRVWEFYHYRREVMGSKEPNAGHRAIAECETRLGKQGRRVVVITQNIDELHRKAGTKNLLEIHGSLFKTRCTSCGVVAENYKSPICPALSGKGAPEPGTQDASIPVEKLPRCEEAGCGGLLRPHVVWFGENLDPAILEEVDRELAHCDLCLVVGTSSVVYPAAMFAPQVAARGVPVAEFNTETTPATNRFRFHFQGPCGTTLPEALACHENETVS
Assay: SIRT5 deacylase inhibitors, dose response, biochemical, fluorescence imaging, cherry-pick, set 6 (AID 720597);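 note: lower AMC signal can also come from blocking the trypsin step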
Conditions: Purified SirT5, succinyl-peptide-AMC/trypsin fluorescence; series mostly up to 15 µM

outcome, inactive:
CCCNC(=O)N1CC(=O)N2[C@H](CO)[C@@H](c3ccc(-c4ccc(F)cc4)cc3)[C@@H]2C1, C[C@@H]1CN([C@H](C)CO)S(=O)(=O)c2ccc(C3=CCCCC3)cc2O[C@H]1CN(C)S(=O)(=O)c1ccc(F)cc1, COc1cccc(NC(=O)N(C)C[C@@H]2Oc3cc(C#Cc4ccccc4)ccc3S(=O)(=O)N([C@H](C)CO)C[C@H]2C)c1, Cc1ccc(S(=O)(=O)N(C)C[C@H]2OCCCC[C@@H](C)Oc3ccc(NS(=O)(=O)c4ccc(Cl)cc4)cc3C(=O)N([C@@H](C)CO)C[C@@H]2C)cc1, C[C@@H]1CN([C@@H](C)CO)S(=O)(=O)c2ccc(C#CC(C)(C)O)cc2O[C@H]1CN(C)Cc1ccc(F)cc1, CO[C@@H](CN(C)Cc1ccc2c(c1)OCO2)[C@@H](C)CN(C(=O)Nc1ccc(F)cc1)[C@H](C)CO, O=C(C[C@H]1CC[C@H]2[C@@H](COC[C@@H](O)CN2Cc2cccc(Cl)c2)O1)N1CCCCC1, C[C@@H]1CCCCO[C@H](CN(C)C(=O)Nc2ccc(C(F)(F)F)cc2)[C@H](C)CN([C@H](C)CO)C(=O)c2cc(NS(=O)(=O)c3ccc(Cl)cc3)ccc2O1, COc1cccc(-c2ccc3c(c2)[C@@H]2[C@@H](CCN2C(=O)c2ccccc2F)[C@H](CO)N3C)c1, C[C@@H]1CCCCO[C@@H](CN(C)CC2CCCCC2)[C@H](C)CN([C@H](C)CO)C(=O)c2cc(NC(=O)CCCCCC(=O)Nc3ccccc3N)ccc2O1, C[C@H]1CN([C@@H](C)CO)S(=O)(=O)c2ccc(C3=CCCC3)cc2O[C@@H]1CN(C)Cc1ccccc1, COc1cccc(CN2[C@@H](CO)[C@H](c3ccccc3)C23CN(C(=O)C2CCCC2)C3)c1, COc1cccc(CNC(=O)C[C@H]2CC[C@H]3[C@H](COc4ccc(NS(=O)(=O)c5ccccc5F)cc4C(=O)N3C)O2)c1, CCNC(=O)C[C@H]1CC[C@H]2[C@@H](COc3ccc(NS(=O)(=O)c4ccccc4C)cc3C(=O)N2C)O1, CC(C)C#Cc1cnc2c(c1)C(=O)N([C@H](C)CO)C[C@@H](C)[C@H](CN(C)C(=O)CN1CCOCC1)O2, COc1ccc(S(=O)(=O)N(C)C[C@H]2Oc3ccc(NC(=O)NC4CCCCC4)cc3C(=O)N([C@@H](C)CO)C[C@@H]2C)cc1, COc1ccccc1-c1ccc2c(c1)O[C@@H](CN(C)S(=O)(=O)c1ccc(F)cc1)[C@@H](C)CN([C@@H](C)CO)S2(=O)=O, C[C@@H]1CN([C@@H](C)CO)C(=O)c2cc(NC(=O)Cc3cn(C)c4ccccc34)ccc2O[C@H]1CN(C)Cc1ccc(Cl)c(Cl)c1, C[C@@H]1CN([C@@H](C)CO)C(=O)c2cc(C#CCN(C)C)cnc2O[C@@H]1CN(C)Cc1ccncc1, Cc1cc(C)cc(NC(=O)C2CC(=O)n3ncnc3N2)c1 (stereo not given), O=C(NCC[C@@H]1CC[C@@H](NS(=O)(=O)c2cccc(F)c2)[C@@H](CO)O1)C1CCOCC1, C[C@@H]1CN([C@H](C)CO)S(=O)(=O)c2ccc(/C=C/c3ccccc3)cc2O[C@@H]1CN(C)C(=O)c1ccc2c(c1)OCO2, C[C@H](CO)N1C[C@H](C)[C@@H](CN(C)S(=O)(=O)c2ccc(F)cc2)Oc2cc(C#Cc3ccc(F)cc3)ccc2S1(=O)=O, COc1ccc(S(=O)(=O)N(C)C[C@@H]2Oc3ccc(NC(=O)CCC(F)(F)F)cc3C(=O)N([C@H](C)CO)C[C@H]2C)cc1, O=C(CCN1CCCCC1)N[C@@H]1CC[C@@H](CC(=O)N2CCC(Cc3ccccc3)CC2)O[C@H]1CO, C[C@H](CO)N1C[C@H](C)[C@@H](CN(C)Cc2ccc(Oc3ccccc3)cc2)Oc2ccc(NS(=O)(=O)c3ccc(Cl)cc3)cc2CC1=O, CCOc1ccc(C)cc1S(=O)(=O)n1ccnc1C, C[C@@H]1CCCCO[C@@H](CN(C)C(=O)CCCN(C)C)[C@@H](C)CN([C@H](C)CO)C(=O)c2cc(NS(=O)(=O)c3ccccc3)ccc2O1, C[C@@H]1CN([C@H](C)CO)S(=O)(=O)c2ccc(C#CC3CC3)cc2O[C@@H]1CN(C)Cc1ccccc1F, O=C(CCN1CCCCC1)N[C@H]1CC[C@@H](CCn2cc(-c3ccc(F)cc3)nn2)O[C@H]1CO
